# Data as given in PubChem BioAssay AID2540 (Sanford-Burnham Center for Chemical Genomics, 2010).
# In all, about 330,000 compounds went through this assay and about 4,100 (1.2%) were called active. Rule as the data show it: active = inhibition above about 50%; inactive = the rest. Only a selection was taken, and actives are over-represented in it overall.
# Biological target: Sentrin-specific protease 8 (Homo sapiens) (UniProt Q96LD8)
# Assay: blockers of human SENP8 peptidase activity – biochemical, luminescence, primary screen (AID 2540)
# Conditions: purified SENP8, Z-RLRGG-aminoluciferin cleavage, at 10 µM, hits give high values
# Chain of Sentrin-specific protease 8 (Homo sapiens) (Q96LD8 whole entry, looked up): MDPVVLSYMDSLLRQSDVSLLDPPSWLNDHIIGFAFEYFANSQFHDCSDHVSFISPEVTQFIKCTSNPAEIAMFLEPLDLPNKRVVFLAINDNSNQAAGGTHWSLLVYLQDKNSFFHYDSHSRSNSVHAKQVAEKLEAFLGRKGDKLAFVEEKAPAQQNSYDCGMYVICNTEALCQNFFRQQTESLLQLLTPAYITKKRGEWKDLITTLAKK
row,Compound,inhibition
1,O=C(c1ccncc1)c1ccc([N+](=O)[O-])cc1,-5.02% (inactive)
2,CC1(C)Cc2ccccc2-c2nnc(-c3cccc(O)c3)n21,-5.27% (inactive)
3,Cc1cc(C(=O)N/N=C\C(Br)=C\c2ccccc2)c(C)o1,38.8% (inactive)
4,O=C(NCCc1ccco1)C(=O)NCCC1CCCCN1S(=O)(=O)c1ccccc1 (centres undefined),2.72% (inactive)
5,Cc1csc(NC(=O)c2ccc(C)s2)n1,-2.73% (inactive)
6,CC(=NCc1ccco1)c1c(C(F)(F)F)[nH]n(-c2nc3ccccc3s2)c1=O,94.7% (active)
7,COc1cc(/C=C/C(=O)O)cc(S(=O)(=O)Nc2ccccc2C(=O)NCCc2ccccc2)c1OC,0.693% (inactive)
8,Clc1ccc(-n2nnnc2-c2cnc(-c3ccccn3)nc2-c2cccs2)cc1,-4.12% (inactive)
9,CC(=O)N1CCN(C(=O)c2cccc(S(=O)(=O)Nc3ccc(C)cc3)c2)CC1,-6.08% (inactive)
10,Cc1cccc(C(=O)Nc2nnc(S(=O)(=O)N3CCCCCC3)s2)c1,18.3% (inactive)
11,COc1ccc(NS(=O)(=O)c2cc(C(=O)Nc3ccccc3C(=O)O)ccc2C)cc1,-12.1% (inactive)
12,O=C(Nc1cccc(NC(=O)c2cccc(F)c2)c1)c1ccccc1,-15.3% (inactive)
13,Cc1ccc(S(=O)(=O)NCCNC(C)c2ccc(Br)cc2)cc1 (centres undefined),2.45% (inactive)
14,Cc1cccc(NC(=O)/C=C/c2ccc3c(c2)OCO3)n1,73.5% (active)
15,Cc1ccc(S(=O)(=O)N2CCCCC2)cc1C(=O)N1CCN(CCO)CC1,4.2% (inactive)
16,CCNC(=S)N1CCN(CCN=CC2=C(O)CC(C)(C)CC2=O)CC1,-4.68% (inactive)
17,COc1ccc(/C=C2/SC(=O)N(CCCCCC(=O)Nc3ccccc3C(=O)O)C2=S)cc1,50.3% (active)
18,CC(=O)N1CCC(C(=O)OCc2ccc(Cl)cc2)(c2ccccc2)CC1,-16% (inactive)
19,COC(=O)CSc1ncnc2c1cnn2-c1ccc(C)cc1C,6.59% (inactive)
20,CCN(C(=O)COc1cccnc1[N+](=O)[O-])C1CCS(=O)(=O)C1 (centres undefined),1.37% (inactive)

row,Compound,inhibition
1,FC(F)(F)c1ccnc(Oc2ccc(C3=NCCS3)cc2)c1,67.8% (active)
2,CCOC(=O)c1cccnc1NC(=O)c1ccncc1,-5.42% (inactive)
3,COc1ccc(SCCN2CCN(CC(C)C)CCC2=O)cc1,5.29% (inactive)
4,O=C(COC(=O)/C=C/c1cn(-c2ccccc2)nc1-c1cccnc1)Nc1ccc(Cl)cc1Cl,-4.08% (inactive)
5,Cc1cccc(NC(=O)Nc2ccc3c(c2)OCO3)n1,13.3% (inactive)
6,COc1ccccc1CCNS(=O)(=O)c1cc2c3c(c1)C(C)C(=O)N3CCC2 (centres undefined),-8.53% (inactive)
7,Cc1nc(-c2ccc([N+](=O)[O-])cc2)c(-c2ccccc2)o1,-11% (inactive)
8,CC(=O)N(C1=C(Cl)C(=O)c2ccccc2C1=O)c1ccc(C(=O)O)cc1,61.8% (active)
9,CC1(C)CCSC(/C=C/c2ccccc2)=N1,-3.81% (inactive)
10,CCN(Cc1ccccc1)C(=O)CN1C(=S)NC(C)(C)CC1C (centres undefined),-3.88% (inactive)
11,Cc1ccc(C(=O)O/N=C(\N)c2ccccn2)cc1Cl,78% (active)
12,N#Cc1cc([N+](=O)[O-])ccc1NC(=O)COC(=O)c1cnccn1,-2.92% (inactive)
13,COc1ccc(C)cc1NC(=O)CSc1nnc2ccc(-c3ccccn3)nn12,4.77% (inactive)
14,O=C(COC(=O)c1ccncc1)Nc1ccc2c(c1)OCO2,8.05% (inactive)
15,O=C(Nc1nnc(C2COc3ccccc3O2)o1)c1ccc(F)cc1 (centres undefined),-17.2% (inactive)
16,O=C(Nc1ccc(C2CC2(Cl)Cl)cc1)c1cccc([N+](=O)[O-])c1 (centres undefined),50.5% (active)
17,CCOC(=O)CSc1nnc(-c2ccc([N+](=O)[O-])cc2)o1,1.65% (inactive)
18,O=C(Nc1ccc(-c2csc(Nc3cccc(C(F)(F)F)c3)n2)cc1)c1cccc(C(F)(F)F)c1,2.09% (inactive)
19,CCCCN1Cc2c(nc3cc(-c4ccccc4)[nH]n3c2=O)C1=O,1.85% (inactive)
20,COc1ccc([N+](=O)[O-])cc1-c1nc2ccccc2nc1-c1ccccc1,12.3% (inactive)

row,Compound,inhibition
1,O=C(COC(=O)c1ccc2c(c1)OCCO2)NCc1ccccc1Cl,-14.4% (inactive)
2,C/C(=N\OCC(=O)Nc1ccc(Br)cc1)c1cccs1,-8.52% (inactive)
3,Cc1nn(CC(=O)Nc2ccc(C#N)cc2)c(C)c1[N+](=O)[O-],-9.74% (inactive)
4,CN1CC(c2ccccc2)C2(COc3ccccc3C2=O)C12C(=O)Nc1ccccc12 (centres undefined),0.36% (inactive)
5,COc1ccc(C2C3=C(OC(C)=O)c4ccccc4C3=Nc3c2c(=O)n(C)c(=O)n3C)cc1 (centres undefined),7.93% (inactive)
6,CC1(c2ccc3ccccc3c2)NC(=O)NC1=O (centres undefined),-0.811% (inactive)
7,O=C(O)c1ccc(N/N=C/c2ccc3ncccc3c2)cc1,97.1% (active)
8,CCOC(=O)c1cnc2[nH]c3ccccc3n2c1=O,78.1% (active)
9,O=C(NC(Nc1nc2ccc([N+](=O)[O-])cc2s1)(C(F)(F)F)C(F)(F)F)c1ccccc1,-0.974% (inactive)
10,COc1cccc(/C=C/C(=O)OCC(=O)N2CCN(c3ccccc3)CC2)c1,-5.84% (inactive)
11,CCOc1ccc(N/C=C/C(=O)c2cc(OC)c(OC)c(OC)c2)cc1,-9.53% (inactive)
12,CCC(Cc1ccccc1)NC(=O)C1CCCCC1 (centres undefined),-7.47% (inactive)
13,O=C(NCC(=O)N1CCN(c2ccccc2O)CC1)c1ccc2ccccc2c1,-4.96% (inactive)
14,Cc1cc(NC(=O)c2ccc(F)cc2)ccc1NC(=O)c1ccco1,55.5% (active)
15,COc1ccc(NC(=O)C2CCCN(S(=O)(=O)c3cccc4cccnc34)C2)cc1 (centres undefined),6% (inactive)
16,O=C(Nc1ccc(N2CCCC2=O)cc1)c1cncc(Br)c1,-0.181% (inactive)
17,O=C(Nc1nnc(S(=O)(=O)N2CCCCCC2)s1)c1cccc(Br)c1,71.5% (active)
18,Brc1ccc2nc(N3CCCC3)sc2c1,85.2% (active)
19,O=c1oc2cc(O)ccc2cc1-c1ccc(F)cc1,95.4% (active)
